Assay results as given in PubChem BioAssay (Tox21).
A number with no mark means an inactive call. Records with an inconclusive call do not appear. Where a call stands in place of a potency, no number is given. Active and inactive are the calls of the source. Unless noted, calls follow the shape of the dose curve; as a rule, active = well fitted curve in the direction sought with a large enough effect in the repeat runs; inconclusive = weak or mixed curves; inactive = no such curve, though single readings can be large; an effect the other way counts as inactive or inconclusive.

Experiments:
[1] = qHTS assay to identify small molecule agonists of the estrogen receptor alpha (ER-alpha) signaling pathway in the presence of an antagonist - cell viability counter screen (AID 1259386);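 also: cells exposed to compounds for 22 h at 37 °C before the viability read; nearly all actives have a fitted effect of over 30% in size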; also: potency is read from the fitted curve at half-maximal effect
Summary of the method: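 Read-out: CellTiter-Fluor fluorescence after 1hr reagent incubation, measured in the same wells as the luciferase readout. VM7Luc4E2 cells were exposed to 15 compound concentrations with 10.0nM ICI-182,780 for 22hr at 37C.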

[2] = target: Progesterone receptor (Homo sapiens) (UniProt P06401); test: qHTS assay to identify small molecule agonists of the progesterone receptor (PR) signaling pathway (AID 1346784; calls by dose curve; also: nearly all actives have a fitted effect of over 30% in size; also: potency is read from the fitted curve at half-maximal effect)
Sequence of Progesterone receptor (Homo sapiens) (P06401 whole entry, looked up): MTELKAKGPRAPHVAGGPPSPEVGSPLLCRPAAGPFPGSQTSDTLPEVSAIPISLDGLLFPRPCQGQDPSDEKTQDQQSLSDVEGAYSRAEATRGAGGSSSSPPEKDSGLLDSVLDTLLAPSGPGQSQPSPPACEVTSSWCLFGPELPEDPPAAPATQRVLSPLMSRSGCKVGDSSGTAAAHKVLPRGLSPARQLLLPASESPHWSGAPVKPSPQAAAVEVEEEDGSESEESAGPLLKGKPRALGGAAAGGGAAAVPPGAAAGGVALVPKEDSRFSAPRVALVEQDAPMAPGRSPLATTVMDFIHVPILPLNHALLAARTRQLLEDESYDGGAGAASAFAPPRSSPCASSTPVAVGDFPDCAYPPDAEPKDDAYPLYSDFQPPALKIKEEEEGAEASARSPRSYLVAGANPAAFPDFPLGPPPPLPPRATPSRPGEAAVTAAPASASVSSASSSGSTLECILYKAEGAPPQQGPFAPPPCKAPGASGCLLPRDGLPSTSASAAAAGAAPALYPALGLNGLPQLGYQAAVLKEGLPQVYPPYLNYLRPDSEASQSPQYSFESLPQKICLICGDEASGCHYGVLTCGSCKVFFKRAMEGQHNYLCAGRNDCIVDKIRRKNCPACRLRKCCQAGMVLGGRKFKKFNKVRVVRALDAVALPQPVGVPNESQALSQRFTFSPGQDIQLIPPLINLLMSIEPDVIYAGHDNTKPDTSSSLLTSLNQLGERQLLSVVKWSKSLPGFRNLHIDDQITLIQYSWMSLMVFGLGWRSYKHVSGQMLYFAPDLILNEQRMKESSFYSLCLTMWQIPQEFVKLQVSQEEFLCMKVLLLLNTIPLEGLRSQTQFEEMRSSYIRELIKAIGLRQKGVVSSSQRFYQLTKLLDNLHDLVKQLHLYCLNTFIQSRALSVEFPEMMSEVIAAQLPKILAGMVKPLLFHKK
Summary of the method: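 Seed PR-UAS-bla HEK 293T cells (2% charcoal-stripped FBS), incubate 6 hr at 37C; add compounds in DMSO, 16 hr at 37C; add LiveBLAzer B/G substrate, 2 hr RT; read fluorescence intensity.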

[3] = target: Progesterone receptor (Homo sapiens) (UniProt P06401); test: qHTS assay to identify small molecule antagonists of the progesterone receptor (PR) signaling pathway (AID 1346795; active = well fitted inhibition curve with a large enough effect in the signal ratio in the repeat runs, not every such curve was filed as active; the % refers to the signal ratio; also: potency is read from the fitted curve at half-maximal effect)
Summary of the method: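 Screening used a GripTite HEK293T line with PR-responsive UAS-beta-lactamase. Cells were challenged with compound in the presence of 1 nM R5020 final for 16 hr at 37C; B/G FRET substrate, 2 hr room temperature, fluorescence.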

[4] = qHTS assay to identify small molecule antagonists of the progesterone receptor (PR) signaling pathway - cell viability counter screen (AID 1346798); also: series mostly up to about 92 µM; nearly all actives have a fitted effect of over 50% in size
Summary of the method: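 Measures cytotoxicity in parallel with the PR antagonist reporter read: HEK293T PR-UAS-bla cells get compound and R5020 for 16 hr, and remaining viable cells are quantified by CellTiter-Glo luminescence.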

[5] = qHTS assay to identify small molecule antagonists of the TGF-beta/Smad signaling pathway - cell viability counter screen (AID 1346824); also: nearly all actives have a fitted effect of over 50% in size
Summary of the method: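 SBE-bla HEK 293T cells were plated overnight at 37 C, then given compounds in DMSO plus TGF-beta1 (added as 0.25 ng/mL solution) for 5 hr. After the bla read, CellTiter-Glo was added to the same wells and luminescence read after 30 min at room temperature.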

[6] = qHTS assay to identify small molecule agonists of the TGF-beta/Smad signaling pathway - cell viability counter screen (AID 1346829); also: top concentration of the series differs between compounds; nearly all actives have a fitted effect of over 45% in size
Summary of the method: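 Here the cytotoxicity of library compounds is measured in SBE-bla HEK 293T cells treated for 5 hr, using CellTiter-Glo added to wells already read for the beta-lactamase reporter.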

[7] = qHTS assay to identify small molecule agonists of the TGF-beta/Smad signaling pathway (AID 1346859; active = well fitted activation curve with a large enough effect in the signal ratio in the repeat runs, not every such curve was filed as active; the % refers to the signal ratio; also: series mostly up to about 77 µM)
Summary of the method: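 Beta-lactamase reporter activity downstream of Smad binding elements was measured in stably transfected HEK 293T cells; compounds were incubated for 5 hr, substrate for 2 hr at room temperature.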

[8] = qHTS assay to identify small molecule agonists of the progesterone receptor (PR) signaling pathway - cell viability counter screen (AID 1346799; calls by dose curve; also: nearly all actives have a fitted effect of over 45% in size)
Summary of the method: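 Using the same plates as the PR reporter screen, HEK293T PR-UAS-bla cells received compounds for 16 hr at 37C and were then lysed with CellTiter-Glo; luminescence was read 30 min later at room temperature.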

[9] = target: Thyrotropin-releasing hormone receptor (Homo sapiens) (UniProt P34981); test: qHTS assay to identify small molecule antagonists of the thyrotropin-releasing hormone receptor (TRHR) signaling pathway (AID 1346877; active = well fitted inhibition curve with a large enough effect in the repeat runs, not every such curve was filed as active; also: series mostly up to about 51 µM)
Sequence of Thyrotropin-releasing hormone receptor (Homo sapiens) (P34981 whole entry, looked up): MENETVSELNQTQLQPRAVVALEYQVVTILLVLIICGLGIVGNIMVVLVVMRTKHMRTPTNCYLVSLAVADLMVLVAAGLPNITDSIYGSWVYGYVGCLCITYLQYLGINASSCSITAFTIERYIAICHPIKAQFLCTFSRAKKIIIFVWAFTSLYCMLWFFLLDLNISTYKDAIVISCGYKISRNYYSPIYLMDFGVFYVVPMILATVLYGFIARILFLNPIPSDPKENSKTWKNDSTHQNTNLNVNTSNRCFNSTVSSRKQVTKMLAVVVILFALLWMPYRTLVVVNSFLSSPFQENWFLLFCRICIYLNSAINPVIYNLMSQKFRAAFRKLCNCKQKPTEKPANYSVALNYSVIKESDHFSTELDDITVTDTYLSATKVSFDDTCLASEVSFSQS
Summary of the method: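 HEK293/TRHR cells, 18 h, 37 °C; Ca2+ dye 2 h; cpd 5 min RT; TRH 1 nM final; fluorescence read 3 min, 1 s intervals; 15 concs, triplicate.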

SMILES	Potency [1]	Potency [2]	Potency [3]	Potency [4]	outcome [5]	outcome [6]	outcome [7]	Potency [8]	outcome [9]
CCn1nc(C)c2c1C(=O)NCC(c1ccc(O)cc1)=N2	inactive	inactive	inactive	inactive	inactive	inactive	inactive	–	–
CCc1cccc(N(C)C(N)=Nc2cccc3ccccc23)c1	inactive	inactive	inactive	inactive	inactive	inactive	inactive	inactive	–
CCCCC(CC)C(=O)OCCOCCOCCOCCOC(=O)C(CC)CCCC (stereo not drawn)	inactive	inactive	inactive	inactive	inactive	–	inactive	inactive	inactive
CCc1nn(CCCN2CCN(c3cccc(Cl)c3)CC2)c(=O)n1CCOc1ccccc1	29.8 µM (active)	inactive	26.6 µM (active)	–	inactive	inactive	inactive	–	inactive
CCCOc1ccc(S(=O)(=O)N2CCN(CC)CC2)cc1-c1nc2c(CC)n(Cc3ccccn3)nc2c(=O)[nH]1	inactive	inactive	–	–	inactive	inactive	–	inactive	inactive
CCCCC1C(=O)N(c2ccccc2)N(c2ccc(O)cc2)C1=O (stereo not drawn)	inactive	–	–	–	inactive	–	–	–	–
CCCCC(=O)O[C@]1(C(=O)CO)CC[C@H]2[C@@H]3CCC4=CC(=O)CC[C@]4(C)[C@H]3[C@@H](O)C[C@@]21C	inactive	–	inactive	inactive	inactive	inactive	inactive	inactive	inactive
CCCCN(CCCC)CCCOC(=O)c1ccc(N)cc1	–	–	–	inactive	inactive	inactive	inactive	–	inactive
CO[C@@]12[C@H](COC(N)=O)C3=C(C(=O)C(C)=C(N)C3=O)N1C[C@@H]1N[C@@H]12	–	inactive	–	inactive	inactive	inactive	inactive	–	–
Cc1cc(S(=O)(=O)O)ccc1N=Nc1c(O)ccc2ccccc12	–	inactive	inactive	–	inactive	inactive	inactive	inactive	–
CC1=C(/C=C/C(C)=C\C=C\C(C)=C\C(=O)O)C(C)(C)CCC1	–	–	–	inactive	inactive	inactive	–	–	inactive
O=C(CCC1CCN(Cc2ccccc2)CC1)c1ccc2c(c1)NCCCC2	–	inactive	inactive	inactive	inactive	inactive	inactive	–	inactive
CC(=O)OCC(=O)[C@H]1CC[C@H]2[C@@H]3CCC4=CC(=O)CC[C@]4(C)[C@H]3CC[C@]12C	inactive	–	inactive	inactive	inactive	inactive	inactive	–	inactive
CC(C)CCCC(=O)O	–	inactive	inactive	inactive	inactive	inactive	inactive	inactive	–
CCN(CC)CCNC(=O)c1ccc(NC(C)=O)cc1	–	inactive	inactive	inactive	inactive	inactive	inactive	inactive	inactive
CCCCC(=O)O[C@]1(C(=O)CO)[C@@H](C)C[C@H]2[C@@H]3CCC4=CC(=O)C=C[C@]4(C)[C@@]3(F)[C@@H](O)C[C@@]21C	–	0.0019 µM (active)	inactive	–	inactive	inactive	–	inactive	–
O=C(CCCN1CCN(c2ccc(F)cc2)CC1)NC1c2ccccc2CSc2ccccc21 (stereo not drawn)	inactive	inactive	–	–	inactive	inactive	inactive	inactive	inactive
CCC1(C)CC(=O)NC1=O (stereo not drawn)	–	inactive	inactive	inactive	inactive	inactive	inactive	inactive	inactive
CC(=O)[C@H]1CC[C@H]2[C@@H]3C[C@H](C)C4=CC(=O)CC[C@]4(C)[C@H]3[C@@H](O)C[C@]12C	inactive	0.0067 µM (active)	–	–	inactive	inactive	inactive	–	inactive
Cc1nccn1-c1ccc(Sc2cccc(C3(C(N)=O)CCOCC3)c2)cc1	–	–	–	–	–	inactive	inactive	–	inactive
C[C@@H]1C[C@H]2[C@@H]3CCC4=CC(=O)C=C[C@]4(C)[C@@]3(F)[C@@H](O)C[C@]2(C)[C@@]1(O)C(=O)CO	–	–	–	–	inactive	inactive	inactive	–	–
CC(C)=CC=O	–	–	–	inactive	inactive	inactive	inactive	inactive	inactive
